Assay results as given in the supplement of paper PMC6555819.

What was measured:
Experiment in all cases: PBM binding z-score (relative to random genomic background probes); higher = stronger binding; sequences stand for … in GC…GCGATTGACAGCGTAGAATGAAGG
[1] = system: PPARg:RXRa DBDmut IVT, anti-RXR (DBD mutation: RXRa K156A/R161A, NR concentration 270 nM, RXRa partner concentration 90 nM)
Outline: (§1)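 The probes on custom Agilent 4×180K protein-binding microarrays were double-stranded, with 34-nt variable regions bearing direct-repeat seeds, single-nucleotide variants, half-site ablations and random human genomic background sequences. Incubation lasted 1 h with ligand-free nuclear receptor dimers in PBS pH 7.4, 2% milk, 0.02% Triton X-100, 1 mM DTT, 0.2 mg/mL BSA and 0.4 mg/ml salmon testes DNA. Antibodies against each partner (one per run) detected bound dimers, and fluorescence scans were regression-normalized. Binding z-scores take the random background probes as reference.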

[2] = system: PPARg:RXRa IVT, anti-PPARg (NR concentration 270 nM, RXRa partner concentration 90 nM)
Outline: as §1

[3] = system: PPARg DBDmut:RXRa IVT, anti-PPARg (DBD mutation: PPARg1 K132A/R137A, NR concentration 270 nM, RXRa partner concentration 90 nM)
Outline: as §1

[4] = system: PPARg DBDmut IVT, anti-PPARg (DBD mutation: PPARg1 K132A/R137A, NR concentration 270 nM)
Outline: as §1

[5] = system: PPARg homodimer (NR concentration 180 nM)
Outline: as §1

[6] = system: PXR:RXRa (NR concentration 270 nM, RXRa partner concentration 90 nM)
Outline: as §1

[7] = system: PXR homodimer (NR concentration 270 nM)
Outline: as §1

[8] = system: RARa:RXR (NR concentration 270 nM, RXRa partner concentration 90 nM)
Outline: as §1

[9] = system: RARa homodimer (NR concentration 270 nM)
Outline: as §1

[10] = system: RARb:RXRa (NR concentration 270 nM, RXRa partner concentration 90 nM)
Outline: as §1

Sequence	PBM binding z-score [1]	PBM binding z-score [2]	PBM binding z-score [3]	PBM binding z-score [4]	PBM binding z-score [5]	PBM binding z-score [6]	PBM binding z-score [7]	PBM binding z-score [8]	PBM binding z-score [9]	PBM binding z-score [10]
CGTCCAAGGTCAATGCTAGGTCAGTGACAGCATT	3.59	4.07	0.933	0.0917	5.74	4.98	1.04	6.17	2.41	5.26
ATCTCTAGGTAACAAGTTCAGAGAAAGAGAGGAC	2.92	2.66	0.959	2.27	0.923	1.59	1.6	1.1	1.3	1.53
ATCTCTAGATAAGACTCAGTTCAGTGAAGAACGC	-0.453	-0.237	-0.428	1.1	-0.287	0.428	0.883	-0.0778	0.631	-0.306
AGAATGATGTTACCAAAGATCAGGGAAACGCTTG	-0.0632	0.0152	0.508	0.116	-0.153	-0.39	-0.411	0.018	0.147	-0.129
GTACCAAGGTGAATCGGTCGTTGATGAGTAGGCG	1.93	2.44	-0.354	-0.848	-0.00106	-0.262	-0.354	0.293	-0.11	1.67
CGTCCAAGGACATAGGAGGTCAGTGAAGACAGAT	0.24	1.36	-0.861	-1.72	1.48	2.07	0.81	2.11	0.692	2.76
AGAATGAGGTTAAGATAAGGGAAACAGAATACAT	2.37	2.34	1.82	1.35	1.38	1.12	0.744	1.8	1.27	1.83
CCTACTGGGCCCTCAGGTCATTGATATCAACGTT	-0.0673	1.11	-0.224	-0.58	0.88	1.43	0.581	1.64	0.179	1.4
GTTAGCAGGCCATTTGGGTCACTCAATGACGGGC	2.37	2.61	-0.276	-0.494	-0.0267	0.566	0.185	0.925	-0.249	1.52
TCTACTAGGTCAACGATGGTCAGCTAATCTGCTA	7.66	7.96	1.25	1.79	1.93	1.93	0.246	2.54	1.28	4.23
CCTACTGGGCCAAAAAGGTCATTGACGCCGATAA	3.85	3.99	-0.855	-0.422	2.91	4.65	2.1	5.01	1.28	3.72
AATACAGGGTCATCCTAGGCCAGAGTACGCACAG	2.5	4.16	1.89	1.39	2.39	5	0.711	4.8	1.41	4.46
ATCTCTAGGTAAAGTTCAGTTAAAGATCGATAGA	2.25	2.63	1.03	0.905	2.02	2.33	1.72	1.81	1.83	2.78
GCTTGCAGATCAAGGTTAAGAAAGACTAAGCTAA	0.163	0.227	-0.556	-0.251	-0.687	0.18	-0.42	0.588	-0.293	0.686
ATCTCTAGGTAAAGATCGTTCAGTGAATGCAAAT	2.03	1.66	1.31	0.707	0.555	-0.16	0.0441	0.0862	0.49	-0.0299
TCTCAAAGTTCAAAGGTAACGTAAGTATCCACAC	2.92	1.65	0.898	1.45	3.16	5.66	4.17	6.13	2.08	5.15
AGAACGAGGGCAATGAGGTGATAGCACGGGTGGC	3.36	3.33	0.776	0.448	0.588	1.06	0.905	0.818	0.144	2.13
ATCTCTAAGTAAAAGTTCAGTGAATCCCGAGGAT	-0.124	0.598	0.919	0.992	1.15	1.72	1.61	1.19	1.33	2.33
TCTAGCAGGCCAGAGCGTCACTCAAGAGGTACGG	0.578	-0.464	-0.145	-0.832	-1.42	-0.785	-0.819	-0.492	-0.772	-0.306

Sequence	PBM binding z-score [1]	PBM binding z-score [2]	PBM binding z-score [3]	PBM binding z-score [4]	PBM binding z-score [5]	PBM binding z-score [6]	PBM binding z-score [7]	PBM binding z-score [8]	PBM binding z-score [9]	PBM binding z-score [10]
CCTCGGTGGACAGAAGGTCAGAGCTGTCCGCTTT	-0.193	0.138	-2.04	-1.69	1.8	1.32	-0.447	1.66	-0.0873	2.56
AGAACGAGGGCAGTGAGTTGATAGCACGGGTGGC	2.18	1.32	0.223	-0.247	-0.315	0.372	2	-0.326	-0.462	1.6
CCTTACGTGTCACTGACAGGTTATAGCATTTGGA	2.18	1.32	0.83	1.13	1.53	0.903	0.611	1.21	1.67	1.19
GCTGCTAGGTCAGGTTGGTCAGCTTACGGGTACG	2.99	1.96	-0.781	-0.52	0.591	0.193	-0.264	0.655	-0.341	3.31
CCTAATGGGCCAAGGTCATTGATCAGTCAAAGCA	2.35	2.59	-0.175	-0.521	2.49	3.83	1.87	3.77	0.774	3.59
ATCTCAAGGTAAAGTTCAGTGAAAGATCGATAGA	0.17	1.36	1.42	1.27	1.71	2.26	2.1	1.78	1.65	2.97
TCTTTTAGATCAGCAGGTTAAGAAAGCTGGCCAA	1.92	0.4	0.922	0.837	0.344	0.321	0.072	0.753	0.437	0.563
CAAACTAGGTCACAGAGGTCAAGGTCCGTGCGTA	8.45	9.01	2.38	2.54	4.67	6.54	10	7.58	2.96	5.46
CGAACTAGGTCATCCAGCACAGTGAATACATTGA	8.26	8.11	2.99	2.39	1.64	1.47	0.241	2.25	0.526	3.71
CCGACTGGGGCATAAGGTTGCCATAAGCCAGCCC	2.51	2.07	-0.622	-1.53	-0.22	-0.532	-0.499	0.0769	-0.329	0.569
CCTAGTTGGTCAGGAGGTCACGCACCGGATATGA	1.74	4.03	0.246	-0.0131	3.74	4.85	1.04	5.52	2.11	4.06
TCGCCTAGGTCATTCAGGGGCCAGTATAGAAAGC	2.54	2.19	-0.243	-0.908	1.82	2.3	-0.0121	3.36	-0.254	3.96
GCTAGTTGGTCAGTAAAAGGTCACACAACGGTCG	0.826	2.77	0.539	0.321	3.81	5.2	1.19	6.17	2.05	4.43
CCTCACGGGTCACTGACAGGTTATAGCATTTGGA	1.77	2.15	-0.537	-0.176	1.89	3.33	0.0959	3.98	0.868	3.85
CCTACTCGGCCAAGGTCATTGATCAGTCAAAGCA	1.8	1.68	-0.0349	-0.365	2.76	3.75	2.34	3.59	1.82	3.52
CGTCAGAGTTCAACTAAGGTAACGTAAAGCACGC	0.228	1.32	0.422	0.416	2.24	5.76	6.21	4.1	1.3	4.73
AGAATGATGTTATTAAGATCAGGGAATTGCGGTC	-0.219	0.135	0.648	0.441	0.197	-0.0155	-0.0811	0.136	0.841	-0.333
CCAGACAGGTGAACGGTAACTCAGTCTGGTACGC	1.49	1.08	-0.573	-0.154	0.0136	-0.325	-0.355	-0.289	-0.204	0.99
CCTTACGGGTCAGTCCAGGTTATAGCATCGGAGT	1.7	2.05	-0.331	-0.72	1.36	4.25	0.276	2.69	0.405	3.31
